# Data from PubChem BioAssay (EPA / NIEHS).
# The source made the active and inactive calls. How the source made its calls: active means hit-call score of the fitted dose curve at least 0.9, where 1 is the maximum; inactive means score below 0.9.
# Experiment: BSK_hDFCGF_Proliferation: Cell Proliferation Assessment in the BioMAP Diversity Plus: hDFCGF Assay (AID 2283059);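 further: curves fitted for both rise and fall of signal versus DMSO baseline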
# Conditions: primary human foreskin fibroblasts
# Procedure: BSK_hDFCGF is a cell-based, multiplexed-readout assay that uses foreskin fibroblast, a human skin primary cell, with measurements taken at 24 hours after chemical dosing in a 96-well plate.BSK_hDFCGF_Proliferation is an assay component measured in the BSK_hDFCGF assay. It measures […] related to cell proliferation using Sulforhodamine staining technology.Data from the assay component BSK_hDFCGF_Proliferation was analyzed into 1 assay endpoint. This assay endpoint, BSK_hDFCGF_Proliferation, was analyzed with bidirectional fitting relative to DMSO as the negative control and baseline of activity. Using a type of viability reporter, measures of total protein for gain or loss-of-signal activity can be used to understand the viability at the cellular-level. Furthermore, this assay endpoint can be referred to as a secondary readout, because this assay has produced multiple assay endpoints where this one serves a viability function. To generalize the intended target to other relatable targets, this assay endpoint is annotated to the cell cycle intended target family, where the subfamily is proliferation.
# The levels of cell surface (or secreted, indicated by the prefix "s") biomarker endpoints were measured by ELISA. Overt cytotoxicity to cells in confluent adherent cultures (all systems other than the BT system) was assessed by measuring total protein levels using sulforhodamine B (SRB) staining in parallel cultures at the time of biomarker measurements, indicated as SRB endpoints. For proliferation assays for adherent cell types, individual cell types are cultured at sub-confluence and relative cell numbers quantified by SRB staining at time points optimized for each system (48 h: 3C and CASM3C systems; 72 h: BT and HDF3CGF systems; 96 h: SAg system). SRB was performed by staining cells with 0.1% SRB after fixation with 10% TCA and reading wells at 560 nm.Viability and proliferation of PBMC (T cells) was quantified by Alamar Blue reduction for the SAg and BT systems. For PBMC viability (referred to as PBMC Cytotoxicity within the assay endpoint names), cells were plated (75,000/well in a 96-well plate) and then chemical samples added for 1 h before addition of activators, SEB and TSST-1 (20 ng/mL final concentration each). Cells were incubated for 90 h. Then, Alamar Blue (20 uL/well) (Invitrogen, Cat DAL1100) was added for 6 h, and the plates were read with a fluorescence microplate reader at 546/580 nm (excitation/emission). For PBMC proliferation, cells were plated and activated as above but incubated for only 16 h prior to addition of Alamar Blue. Plates were read after 6 h.
SMILES,AC50,outcome
Clc1ccc(C(c2ccc(Cl)cc2)C(Cl)(Cl)Cl)cc1,5.38 µM (active),
CCC[CH2][Sn]([Cl])([CH2]CCC)[CH2]CCC,0.148 µM (active),
CC(C)(O)c1cnn2c(-c3ccc(F)c(-c4c(F)cccc4C#N)c3)cnc2n1,,inactive
CN(C)[C@@H]1C(=O)C(C(N)=O)=C(O)[C@@]2(O)C(=O)C3=C(O)c4c(O)cccc4[C@@](C)(O)[C@H]3C[C@@H]12,22.9 µM (active),
Cc1cc(N=Nc2ccccc2C)ccc1N,9.37 µM (active),
Nc1ccc(Cc2ccc(N)cc2)cc1,,inactive
[Cl-].[Cl-].[Hg+2],4.83 µM (active),
c1ccc(NNc2ccccc2)cc1,,inactive
CO[C@@H]1[C@H](OC(=O)NC(=O)CCl)CC[C@]2(CO2)[C@H]1[C@@]1(C)O[C@@H]1CC=C(C)C,2.28 µM (active),
CCCCCCCCOC(=O)c1ccc(C(=O)OCCCCCCCC)c(C(=O)OCCCCCCCC)c1,,inactive
COP(=S)(OC)SCN1C(=O)c2ccccc2C1=O,,inactive
CNC(=O)Oc1cccc2c1OC(C)(C)C2,,inactive
Nc1ccc(Cl)cc1N,11.2 µM (active),
Cc1ccc(N)c(N)c1,14.7 µM (active),
CCN(CC)CCO,,inactive
c1ccc(C2CO2)cc1 (stereo not given),,inactive
CS(=O)(=O)NC(=O)c1cc(Oc2ccc(C(F)(F)F)cc2Cl)ccc1[N+](=O)[O-],,inactive
CC(C)(C)OOC(C)(C)CCC(C)(C)OOC(C)(C)C,31.3 µM (active),
O=[N+]([O-])C(Br)(CO)CO,2.66 µM (active),
CCCSC(=O)N(CCC)CCC,,inactive

SMILES,AC50,outcome
Clc1ccc(C(c2ccc(Cl)cc2)C(Cl)Cl)cc1,11.9 µM (active),
CCCCCCCCCCCCCN1CC(C)OC(C)C1 (stereo not given),0.541 µM (active),
C=CCc1ccc2c(c1)OCO2,,inactive
N#CC(Br)Br,,inactive
CCOc1cccc(C2(N3CCN(c4ccccc4)CC3)CCC(C)CC2)c1 (stereo not given),,inactive
O=C(Oc1ccc(Br)cc1)N1CCN2CCC1CC2,,inactive
CC(C)(C)OOC(=O)c1ccccc1,20 µM (active),
CC(O)CCO (stereo not given),,inactive
Nc1ccc(Oc2ccc(N)cc2)cc1,4.11 µM (active),
Oc1ccc2ccc3cccc4ccc1c2c34,3.17 µM (active),
C[N+](C)(C)CC1CO1 (stereo not given),,inactive
Cc1ccc(N=C=O)cc1N=C=O,,inactive
ClCCOCCCl,,inactive
O=C(O)C1C2CCC(O2)C1C(=O)O (stereo not given),18.6 µM (active),
Clc1ccccc1Cl,,inactive
CCCCC(CC)COC(=O)c1ccc(C(=O)OCC(CC)CCCC)c(C(=O)OCC(CC)CCCC)c1 (stereo not given),,inactive
ClC1=C(Cl)[C@]2(Cl)[C@H]3[C@H]([C@@H]4C=C[C@H]3C4)[C@@]1(Cl)C2(Cl)Cl,5.71 µM (active),
OCCOCCO,,inactive
Cc1ccc([N+](=O)[O-])cc1,,inactive
c1ccc2c(c1)-c1cccc3cccc-2c13,23.7 µM (active),
